# RE007 growth inh: less growth of the S. pombe RE007 Vpr strain; S. pombe RE007 Vpr strain, BacTiter-Glo ATP luminescence, 24 h; Potency, µM (titrated, usually from 92.2 µM), inactives show at the highest dose activity change, negative = less growth, most hits filed as inhibitors; actives 0.21% (n = 360,000); active = well fitted falling curve with a large enough effect; inconclusive = small, poorly fitted or top-dose-only effect; inactive = no such curve, though single readings can be large or run the other way; note: potency is the fitted concentration of half-maximal effect; % is set by controls: 0 for no effect and ±100 for the full control effect; nearly all actives have a fitted effect of over 50% in size
#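 Fission yeast RE007 carrying one integrated HIV-1 vpr copy, seeded at OD 0.01 in PMG+AL medium with 23 nL pinned compound. Grown 24 h at 30 degrees; viability read by BacTiter-Glo luminescence after 5 min.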
# TbPYK inhibitor: blocks Trypanosoma brucei pyruvate kinase; AID 624173; actives 0.12% (n = 410,000); Potency, µM (series often up to 76.8 µM), for inactives: at the top dose activity, negative = inhibition, actives largely listed as inhibitors; Q57TT1; TbPYK enzyme, Kinase-Glo Plus ATP luminescence, 45 min; note: potency is the fitted concentration of half-maximal effect; % is set by controls: 0 for no effect and ±100 for the full control effect; nearly all actives have a fitted effect of over 50% in size
#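 Screened from lowest to highest concentration, compounds were pinned into TbPYK/substrate mixtures, and ADP (130 uM final) was added. Plates sat at room temperature for 45 min prior to Kinase-Glo Plus detection by luminescence.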
# AMA1 RON2 block: disrupts binding of P. falciparum AMA1 to RON2 | AlphaScreen AMA1-biotinylated RON2 peptide binding | Potency, µM (highest dose often 58.2 µM), inactives show top-dose activity change, negative = inhibition, actives largely listed as inhibitors | actives 0.2% (n = 360,000) | AID 720542;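 note: potency is the fitted concentration of half-maximal effect; 0% = vehicle wells and -100% = peptide control; nearly all actives have a fitted effect of over 45% in size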
#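 AMA1 (3D7) with his tag at 25 nM final met compounds first, then biotinylated RON2 peptide at 25 nM; detection used donor plus acceptor beads, 10 µg/mL apiece, read by AlphaScreen after 30 min at room temperature.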
# SARS PLpro yeast-1: inhibitors of SARS-CoV papain-like protease in yeast; S. cerevisiae expressing SARS-CoV PLpro, growth rescue; Potency, µM (top dose mostly 32.9 µM), for the others: top-dose activity, positive = growth rescue, usual class: activators; actives 0.19% (n = 330,000); AID 485353; calls by dose curve; note: potency is the fitted concentration of half-maximal effect; 0% is about no effect; nearly all actives have a fitted effect of over 55% in size
# LmPK inh: inhibitors of Leishmania mexicana pyruvate kinase; purified LmPK, Kinase-Glo ATP luminescence, 1 h; Potency, µM (series often up to 57.5 µM), for the others: top-dose activity change, negative = inhibition, hits mostly inhibitors; actives 0.37% (n = 290,000); note: potency is the fitted concentration of half-maximal effect; % is set by controls: 0 for no effect and ±100 for the full control effect
# Target sequence (Q27686 whole entry, looked up): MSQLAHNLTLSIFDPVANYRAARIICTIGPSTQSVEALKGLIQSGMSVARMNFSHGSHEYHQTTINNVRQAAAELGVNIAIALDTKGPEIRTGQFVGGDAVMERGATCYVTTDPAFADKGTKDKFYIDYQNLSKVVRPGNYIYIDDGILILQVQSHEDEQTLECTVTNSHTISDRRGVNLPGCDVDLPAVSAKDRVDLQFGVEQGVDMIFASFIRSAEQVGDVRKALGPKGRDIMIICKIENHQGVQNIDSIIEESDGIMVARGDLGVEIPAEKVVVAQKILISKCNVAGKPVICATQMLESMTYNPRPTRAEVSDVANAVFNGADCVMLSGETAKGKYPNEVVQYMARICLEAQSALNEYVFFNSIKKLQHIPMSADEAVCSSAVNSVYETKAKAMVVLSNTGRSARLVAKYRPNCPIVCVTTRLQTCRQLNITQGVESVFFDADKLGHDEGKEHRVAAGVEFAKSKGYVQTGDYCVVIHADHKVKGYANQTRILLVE
#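 Purified LmPK (0.1 nM) with 0.5 mM PEP and 0.1 mM ADP in imidazole buffer pH 7.2 with MgCl2/KCl, 1 h at room temperature. ATP formed was read by luciferase luminescence and normalized to no-enzyme and uninhibited controls.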
# SARS PLpro yeast-2: Validates SARS-CoV PLpro inhibitor hits in yeast; calls only; yeast expressing SARS-CoV PLpro, growth phenotype rescue; AID 652038; actives 19% (n = 1,000); shares compounds with SARS PLpro yeast-1; call rule not given here
# Starred values were filed as active, the others as inactive; i = inactive; ? = inconclusive; . = no result given; + = active, no number; ! = repeats disagree; [ ] = remark or other dose. This is a sample that favours compounds with a hit; in the whole collection about 0.81% have one here. Unless noted, calls come from the whole dose curve; as a rule, active = well fitted curve in the direction sought with a large enough effect; inconclusive = small, poorly fitted or top-dose-only effect, or another doubt; inactive = no such curve, though single readings can be large; an effect the other way counts as inactive or inconclusive.
SMILES,RE007 growth inh,TbPYK inhibitor,AMA1 RON2 block,SARS PLpro yeast-1,LmPK inh,SARS PLpro yeast-2
CCN1CCN(C(c2ccc(OC)cc2)c2c(O)cc(C)n(CCOC)c2=O)CC1 (configuration not stated),.,-5%,.,.,.,.
O=C(CNC(=O)c1cccc(Br)c1)N/N=C/c1cc(Br)cc(Br)c1O,-4%,2%,42%,3.5µM*,9%,+
COc1cc([N+](=O)[O-])cc(/C=N/NC(=O)c2ccc(C)nc2)c1O,8%,-8%,-27%,8.9µM*,2%,?
COCC1=C(C(=O)OC(C)OC(=O)OC(C)C)N2C(=O)C(NC(=O)/C(=N/OC)c3csc(N)n3)[C@H]2SC1 (some centres not stated),.,-10%,.,.,.,.
N/C(=N\OC(=O)c1ccccc1Cl)c1ccc(Cl)cc1,?,6%,33%,-29%,-16%,.
CCOC(=O)CSc1nc2ccccc2c(=O)n1C,-6%,-11%,8%,?,1%,i
Cc1cc(C(=O)NNC(=O)c2ccc(S(=O)(=O)N(C)C)cc2)c(C)o1,5%,-5%,17%[11.6 µM],2.5µM*,2%,i
CCc1noc(C)c1C(=O)Nc1ccc(C(F)(F)F)cc1,-2%,29%,0%,-6%,0%,.
CC(C)(C)c1ccc(NC(=O)CSc2nnc3scc(-c4ccccc4)n23)cc1,.,2%,.,.,.,.
O=C(N/N=C/c1ccc(F)cc1)c1ccccc1,-8%,-10%,0%,-4%,-18%,.
NS(=O)(=O)c1cccc(NC(=O)CCSc2ccccc2Cl)c1,10%,3%,12%,?,0%,i
Cc1cccc(N2CCN(Cc3nnc(-c4ccccc4C)o3)CC2C)c1 (configuration not stated),.,-7%,.,.,.,.
Cn1ncc2c(NNC(=O)c3ccc(Cl)cc3Cl)ncnc21,20%,-13%,30%,?,5%,i
Oc1ccc(CN2CCN(c3ccccc3)CC2)c2cccnc12,-12%,4%,-1%,11µM*,3%,i
Nc1nc(SCc2ccccc2Cl)nc2nc3c(cc12)CCCC3,4%,1%,31%,?,-4%,i
COc1cccc(/C=N/NC(=O)C(=O)N/N=C/c2cccc(OC)c2O)c1O,5%,2%,?,?,-2%,+
O=[N+]([O-])c1cc(/C=N/N2CCCCC2)ccc1Cl,-1%,-4%,?,-1%,0%,.
CCNC(=O)CN(c1ccccc1)S(=O)(=O)c1ccc(Cl)cc1,-5%,-3%,-7%,?,9%,?
COc1ccc(S(=O)(=O)N(CC(=O)N2CCN(c3ccccc3OC)CC2)c2ccccc2)cc1,27%,7%,15%,4.5µM*,1%,i
CCOc1cc(CNCCc2ccccc2)ccc1OCC(=O)NC(C)(C)C,-3%,-20%,-2%,18µM*,3%,i
Cc1cccc(NC(=S)NNC(=O)COc2ccc(Cl)cc2Cl)c1,12%,4%,45%[11.6 µM],10µM*,5%,+
CCOc1ccc(OC(=O)c2sc3ncn(Cc4cccc(F)c4)c(=O)c3c2C)cc1,.,3%,.,.,.,.
COc1ccc(N2Cc3cccc(C(=O)Nc4ccc(F)cc4)c3C2=O)cc1,.,-2%,.,.,.,.
O=C1c2ccccc2C(=O)c2c(NCCCN(CCO)CCO)cccc21,-27%,-7%,?,-1%,-26%,.
CS(=O)(=O)c1ccc(C(=O)C2C(=O)CCCC2=O)c([N+](=O)[O-])c1,.,-8%[157 µM],.,.,.,.
Cc1cc(C)c2nc(SCC(=O)N3CC(=O)Nc4ccccc43)c(C#N)cc2c1,12%,0%,10%,22%,-1%,.
Cc1cccc(Oc2ccccc2NS(=O)(=O)c2ccc(CCC(=O)O)cc2)c1,10%,-12%,-8%,2.2µM*,.,i
COc1ccccc1CNS(=O)(=O)CCNC1CC1,-3%,-11%,-2%,.,.,.
